Compounds with a hit are over-represented: about 3.8% of the library has one in this group of screens.
HT1080-NT tox: qHTS for induction of synthetic lethality in tumor cells producing 2HG: qHTS for the HT-1080-NT fibrosarcoma cell line | HT-1080-NT fibrosarcoma viability, CellTiter-Glo ATP luminescence, 48 h | 1.6% of 360,000 active | Potency, µM (highest dose often 46.1 µM), inactives show top-dose activity, negative = less viability, hits mostly cytotoxic;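 note: NT is the 2HG producing partner of a matched IDH1 knockdown line; 0% = DMSO-treated cells and -100% = media-only wells without cells; nearly all actives have a fitted effect of over 55% in size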
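Fibrosarcoma NT cells, 750 per well in 5% FBS RPMI, were exposed to compound for 48 hours. Viability: CellTiter-Glo luminescence.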
ATXN2 expr inh: Primary qHTS for Inhibitors of ATXN expression; HEK-293 ATXN2-luciferase reporter, luminescence, 24 h; Potency, µM (top dose mostly 57 µM), inactives show top-dose activity change, negative = inhibition, hits mostly inhibitors; 0.72% of 360,000 active; AID 1745845, 2022; note: % is set by controls: 0 for no effect and ±100 for the full control effect; nearly all actives have a fitted effect of over 55% in size
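qHTS (up to 57 uM final) was run with 24 h compound exposure of reporter cells at 37 °C. Each well was multiplexed: SteadyGlo luminescence measured ATXN2-luciferase expression after a fluorogenic Gly-Phe-AFC viability readout (25 uM final).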
ATXN viability: Viability Counterscreen for Primary qHTS for Inhibitors of ATXN expression | AID 651635, 2014 | 0.49% of 400,000 active | Potency, µM (doses to about 56.7 µM), most hits filed as cytotoxic | S2 cells (HEK-293 line with an ATXN2-luciferase reporter) viability, CellTiter-Fluor protease fluorescence, 24 h; note: nearly all actives have a fitted effect of over 40% in size
TGFb inhibitor: qHTS for Inhibitors of TGF-b. 1.2% of 410,000 active. Potency, µM (doses to about 46.1 µM), for inactives: at the highest dose activity, negative = inhibition, most hits filed as inhibitors. HepG2 CAGA-GFP TGF-b/SMAD3 reporter, GFP fluorescence, 18 h; TGF-beta stimulated, 500 pg/mL final. AID 588855, 2011; note: % is set by controls: 0 for no effect and ±100 for the full control effect; nearly all actives have a fitted effect of over 65% in size
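First, reporter cells (HEPG2 CAGA-GFP) rested 2 h at 37 degrees C. Next, compounds were pinned in and TGF-beta added to 500 pg/mL final. After 18 h, GFP was imaged per cell and summed per well.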
HT1080 IDH1KD tx: qHTS for induction of synthetic lethality in tumor cells producing 2HG: qHTS for the HT-1080-IDH1KD cell line; HT-1080 IDH1 knockdown viability, ATP luminescence, 48 h; Potency, µM (top dose mostly 46.1 µM), for the others: at the highest dose activity, negative = toxicity, hits mostly cytotoxic; 2% of 360,000 active; AID 686971, 2013;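 note: 0% = DMSO wells and -100% = cell-free medium wells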
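% activity derives from luminescence (CellTiter-Glo), normalised to DMSO and no-cell wells. HT-1080-IDH1KD cells, 750/well, had 48 h compound exposure at 37 °C.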
HepG2 tox: qHTS for Inhibitors of TGF-b: Cytotox Counterscreen; HepG2 CAGA-GFP viability, ATP luminescence, 18 h; Potency, µM (titrated, usually from 46.1 µM), for the others: at the highest dose activity change, negative = cytotoxicity, usual class: cytotoxic; 0.76% of 410,000 active; AID 588856, 2011
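CellTiter-Glo luminescence gave cytotoxicity after 18 hours at 37 degrees C. The cells were HepG2 CAGA-GFP in 1% FBS DMEM, stimulated with 500 pg/mL TGF-beta after compound addition. %Activity was normalised to no-cell wells (complete cell-killing) and DMSO (no toxicity), and curves were fitted and classified.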
Active calls of the source: *. Calls come from the whole dose curve; as a rule, active = well fitted curve in the direction sought with a large enough effect; inconclusive = small, poorly fitted or top-dose-only effect, or another doubt; inactive = no such curve, though single readings can be large; an effect the other way counts as inactive or inconclusive. Potency is the fitted concentration of half-maximal effect.

What do the screens show for `O=C(CCl)N1N=C(c2cccs2)CC1c1ccco1` (stereo unspecified)?
HT1080-NT tox: 5.2µM*; ATXN2 expr inh: 4.2µM*; TGFb inhibitor: 11µM*; HT1080 IDH1KD tx: 4.1µM*; HepG2 tox: -89%

What do the screens show for `Cc1ccc(NC(=O)C(c2ccccc2)c2ccccc2)c(O)c1`?
HT1080-NT tox: -24%; ATXN2 expr inh: -6%; ATXN viability: inactive; TGFb inhibitor: 16µM*; HT1080 IDH1KD tx: -25%; HepG2 tox: -25%

How did O=[N+]([O-])c1ccc(O)c(/C=N/Nc2nc3ccccc3[nH]2)c1 do in these assays?
HT1080-NT tox: inconclusive; ATXN2 expr inh: inconclusive; ATXN viability: inconclusive; TGFb inhibitor: inconclusive; HT1080 IDH1KD tx: inconclusive; HepG2 tox: -26%

What do the screens show for `N#Cc1ccc(S(=O)(=O)N2CCN(c3nc(-c4ccccc4)nc4ccccc34)CC2)cc1`?
HT1080-NT tox: 22%; HT1080 IDH1KD tx: 25%

What do the screens show for `CC12CCC(=O)C=C1CCC1C2C(=O)CC2(C)C1CCC2(O)C(=O)CO` (stereo unspecified)?
HT1080-NT tox: 4%; ATXN2 expr inh: -6%; ATXN viability: inactive; TGFb inhibitor: 30%; HT1080 IDH1KD tx: 0%; HepG2 tox: 5%

What do the screens show for `Cc1cc(C2=NNC(=NC3CC3)SC2)c(C)n1-c1ccccc1F`?
HT1080-NT tox: inconclusive; ATXN2 expr inh: 0.28µM*; ATXN viability: inactive; TGFb inhibitor: inconclusive; HT1080 IDH1KD tx: inconclusive; HepG2 tox: -48%

Results for CCCn1ccc2c(OCC(=O)Nc3ccc(OC)c(OC)c3)cccc2c1=O ?
ATXN2 expr inh: inconclusive; ATXN viability: inconclusive; TGFb inhibitor: -26%; HepG2 tox: -18%

What do the screens show for `COc1ccc(OC2CCN(S(=O)(=O)c3ccc(OC)c(OC)c3)CC2)cc1`?
HT1080-NT tox: -9%; ATXN2 expr inh: inconclusive; ATXN viability: inactive; TGFb inhibitor: -23%; HT1080 IDH1KD tx: -14%; HepG2 tox: 11µM*

What do the screens show for `Cc1cc(Nc2ncc(Cl)cc2Cl)n[nH]1`?
HT1080-NT tox: -1%; ATXN2 expr inh: 1%; ATXN viability: inactive; TGFb inhibitor: 2%; HT1080 IDH1KD tx: -12%; HepG2 tox: -1%

What do the screens show for `O=C(Cc1ccc([N+](=O)[O-])cc1)N/N=C/c1ccc([N+](=O)[O-])o1`?
HT1080-NT tox: inconclusive; ATXN viability: inactive; TGFb inhibitor: 16µM*; HT1080 IDH1KD tx: inconclusive; HepG2 tox: -115%

What do the screens show for `CC1(Cc2ccccc2Cl)C(=O)Nc2cc(-c3ccccc3Cl)ccc21` (stereo unspecified)?
HT1080-NT tox: inconclusive; ATXN2 expr inh: -22%; TGFb inhibitor: inconclusive; HT1080 IDH1KD tx: inconclusive; HepG2 tox: 18µM*

What do the screens show for `Cc1cc(NC(=O)CN(C)S(=O)(=O)c2ccc3c(c2)CCCC(=O)N3)ccc1Br`?
ATXN2 expr inh: 16µM*; TGFb inhibitor: -14%; HepG2 tox: -28%

How did CCC(C)NC(=O)CSc1nnc(-c2ccc(C)cc2)c(-c2ccc(C)cc2)n1 (stereo unspecified) do in these assays?
ATXN2 expr inh: 0%; ATXN viability: inactive; TGFb inhibitor: -8%; HepG2 tox: 2%

How did COc1cccc(CNc2nc(NCc3ccccc3)nc3ccsc23)c1 do in these assays?
HT1080-NT tox: 21µM*; ATXN2 expr inh: inconclusive; ATXN viability: inactive; TGFb inhibitor: inconclusive; HT1080 IDH1KD tx: inconclusive; HepG2 tox: -48%

What do the screens show for `O=C(Nc1ccc2c(c1)OCO2)c1cc(C2CCCN(C(=O)CCc3ccccc3)C2)on1` (stereo unspecified)?
HT1080-NT tox: -29%; ATXN2 expr inh: -6%; ATXN viability: inconclusive; TGFb inhibitor: 28%; HT1080 IDH1KD tx: inconclusive; HepG2 tox: -3%

What do the screens show for `CC(=O)N1N=C2c3ccccc3CCC2C1c1ccc(F)cc1` (stereo unspecified)?
HT1080-NT tox: inconclusive; ATXN2 expr inh: 1%; TGFb inhibitor: inconclusive; HT1080 IDH1KD tx: 21µM*; HepG2 tox: -26%

What do the screens show for `COc1cccc(C(=O)Nc2ccc3c(cc2=O)[C@@H](NC(C)=O)CCc2cc(OC)c(OC)c(OC)c2-3)c1`?
HT1080-NT tox: 5.8µM*; ATXN2 expr inh: -32%; ATXN viability: inactive; TGFb inhibitor: inconclusive; HT1080 IDH1KD tx: 4.6µM*; HepG2 tox: -20%

Results for Cc1ccc(-c2noc(CCC(=O)Nc3ccc(F)cc3Cl)n2)cc1 ?
TGFb inhibitor: -5%; HepG2 tox: -10%

How did Cc1cc2ccccn2c1C(=O)c1cccc([N+](=O)[O-])c1 do in these assays?
HT1080-NT tox: -16%; ATXN viability: inactive; TGFb inhibitor: -3%; HT1080 IDH1KD tx: inconclusive; HepG2 tox: 2%

Results for O=C(Nc1ccc2nc(SCC(=O)N3CCc4ccccc43)sc2c1)c1ccccc1 ?
TGFb inhibitor: 0%; HepG2 tox: 6%

How did CCC(=O)NC(C)c1cc(Cl)c2cccnc2c1O (stereo unspecified) do in these assays?
ATXN2 expr inh: 8.9µM*; ATXN viability: inconclusive; TGFb inhibitor: 1.8µM*; HepG2 tox: -58%

Results for Cc1nn(CC(=O)NCC(C)c2ccccc2)c(=O)c2cc3ccccc3n12 (stereo unspecified) ?
TGFb inhibitor: 40%; HepG2 tox: 46%

How did CCC12CN3CC(C)(CN(C1)C3c1ccc(O)cc1O)C2=O (stereo unspecified) do in these assays?
ATXN2 expr inh: 12%; ATXN viability: inactive; TGFb inhibitor: inconclusive; HepG2 tox: 7%

What do the screens show for `Cc1cccc(C)c1-n1nnnc1SCc1nc(N)nc(N(C)C)n1`?
HT1080-NT tox: inconclusive; ATXN2 expr inh: -16%; ATXN viability: inactive; TGFb inhibitor: 5.6µM*; HT1080 IDH1KD tx: inconclusive; HepG2 tox: -61%

How did Cc1ccc(Cl)cc1-n1c(=O)c2sc3ccccc3c2n(CC(=O)NC2CCCCC2)c1=O do in these assays?
ATXN2 expr inh: -7%; ATXN viability: inconclusive; TGFb inhibitor: -18%; HepG2 tox: 7%

What do the screens show for `O=C(N/N=C/c1ccccc1)C(=O)N/N=C/c1ccccc1`?
HT1080-NT tox: 14%; ATXN2 expr inh: 0%; ATXN viability: inactive; TGFb inhibitor: 4%; HT1080 IDH1KD tx: 11%; HepG2 tox: 9%

How did Cc1nc2c(C(=O)NCCc3ccc(Cl)cc3)c[nH]n2c(=O)c1Cc1ccccc1F do in these assays?
ATXN2 expr inh: -12%; ATXN viability: inactive; TGFb inhibitor: 13µM*; HepG2 tox: 16µM*

How did C=CCOc1ccc(/C=C2\SC(N)=NC2=O)cc1OC do in these assays?
HT1080-NT tox: -1%; ATXN2 expr inh: 25%; ATXN viability: inactive; TGFb inhibitor: 6%; HT1080 IDH1KD tx: 2%; HepG2 tox: -6%

Screening results as filed in PubChem BioAssay.
